Data: PubChem BioAssay AID743279 (National Center for Advancing Translational Sciences (NCATS), 2014)
About 17,000 (4.7%) of roughly 360,000 compounds were called active. Inconclusive results (about 5%) are left out. This is one part of a sample in which actives are shown more often than they occur. A number with no mark means an inactive call. No stated cut-off is given here; in the data, active means activity change below about -50%; inconclusive means mostly about -30% to -49%; inactive means weaker than that.

Test: qHTS for Inhibitors of Inflammasome Signaling: IL-1-beta AlphaLISA Primary Screen
Conditions: THP-1 LPS/ATP IL-1B secretion, 16 h; at 57.5 µM, hits give low values
How it was run: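 Secreted IL-1B measured by AlphaLISA bead assay after 16 h compound exposure of THP-1 cells; compounds (final up to 57.5 uM) added 1 h before LPS (250 ng/mL) and ATP (1.25 mM) stimulation; lower signal means less secretion.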
On the % scale 0 is the no-effect control and ±100 the full control effect.

SMILES	activity change
COc1cccc(CNc2nc(NCc3ccccc3OC)nc3ccsc23)c1	-75.5% (active)
O=C(Nc1nc(-c2ccco2)c(-c2ccco2)s1)c1ccco1	-77.4% (active)
O=C(CNC(=O)c1ccc(-c2ccccc2)cc1)OCc1ccc(Cl)cc1	18.8%
CC1(C(=O)NCc2ccccc2)CSCC(=O)N1CCCn1ccnc1 (stereo unspecified)	-3.98%
COC(=O)C1(C(=O)OC)C[C@H](c2ccccc2)N(Cc2ccccc2OC)[C@@H]1c1ccccc1	12.2%
O=C(NCc1nnc(SCC(=O)N2CCCCCC2)o1)c1ccc(F)cc1	22.8%
NC(=O)C1CCN(C(=O)COc2cccc3cccnc23)CC1	0.882%
O=C(NCc1ccco1)c1cccc(-c2ccc3nncn3c2)c1	0%
CC(CO)N1CCS(=O)(=O)CC1 (stereo unspecified)	19.8%
COc1cccc2c(=O)n(CC(=O)N3CCCCCC3)ccc12	-3.57%
CCCOC1CCCN(Cc2cn(C)nc2-c2ccccc2F)C1 (stereo unspecified)	-7.48%
CCN1CCCC1Cn1cnc2c([nH]c3cc(OC)ccc32)c1=O (stereo unspecified)	-21.8%
O=C(OCc1nnc(-c2ccccc2)o1)c1cc(=O)[nH]c2ccccc12	-11.8%
CCOC(=O)C1(CCOc2ccccc2)CCN(Cc2cc(OC)cc(OC)c2)CC1	-89.9% (active)
OCCN1CCN(c2ncnc3c2ncn3[C@H]2CN(Cc3ccco3)C[C@@H](CO)O2)CC1	10%
CC1(C)C=Cc2c(ccc3c2OC[C@@H](c2ccc(O)cc2O)C3)O1	-13.2%
CCCCCCNS(=O)(=O)c1ccccc1Br	14%
Cc1ccc(NC(=O)N2CCC(c3nc4c(nnn4Cc4c(F)cccc4Cl)c(=O)[nH]3)CC2)cc1	-69% (active)
CC(=O)n1cc([C@H]2C=C(C(=O)N3CCOCC3)O[C@@H](OCc3ccc(CO)cc3)C2)c2ccccc21	-1.15%
CC1CN/C(=C\C(=O)c2ccc(Br)cc2)C(=O)N1 (stereo unspecified)	-2.3%
Oc1[nH]c2ccccc2c1N=Nc1c(F)c(F)c(F)c(F)c1F	-7.81%
CCOC(=O)C1CCCN(C(=O)/C=C/c2ccc(OC)cc2)C1 (stereo unspecified)	-6.92%
COc1ccc(OC)c(NC(=O)C2(C)CCN2C(=O)Cc2ccccc2)c1 (stereo unspecified)	-87.1% (active)
O=C(NCc1cccnc1)c1cc(S(=O)(=O)N2CCOCC2)c(Cl)cc1Cl	16.2%
O=S1(=O)CC(N2CCN(CCO)CC2)CN1Cc1cn(Cc2cccc(Cl)c2)nn1 (stereo unspecified)	13.7%
C=CCc1cc(S(=O)(=O)c2ccc(O)c(CC=C)c2)ccc1O	8.87%
